# PfHsp90 set2 – inhibits growth of yeast expressing Plasmodium falciparum Hsp90 | S. cerevisiae expressing PfHsp90, BacTiter-Glo ATP, 48 h; yeast lacking PDR1 and PDR3 efflux regulators | inhibition, % at 9.4 µM | AID 504621 | hit rate 0.32% among 310,000;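 active = every replicate shows inhibition above about 80%, whatever the replicate mean, limit read from the data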
# SUMO Mot1 rescue – inhibitors of SUMOylation pathway: yeast Mot1-301 growth rescue | S. cerevisiae Mot1-301 growth rescue, ATP luminescence, 38.5C; percent above DMSO median, 100 means doubled | growth rescue, % at 18.8 µM | hit rate 1% among 320,000 | AID 2716;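 active = every valid replicate shows activation above 250% relative to neutral control wells; inactive = the rest, any valid replicate at or below 250%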
# tim10-1 inh – growth inhibitors of tim10-1 mutant yeast. S. cerevisiae tim10-1 ts strain growth, BacTiter-Glo, 24 h. inhibition, % at 20 µM. hit rate 2.2% among 330,000. AID 463190;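 active = inhibition of at least 40%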;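 note: mutant grown at 25 °C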
# tim23-1 inh – growth inhibitors of tim23-1 mutant yeast. S. cerevisiae tim23-1 growth, BacTiter-Glo luminescence, 24 h. inhibition, % at 20 µM. hit rate 1.3% among 330,000. AID 463212;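 active = growth inhibition of the mutant yeast at or above 50%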;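 note: temperature-sensitive mutant grown at 25 °C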
# TIM10 inh – growth inhibitors of TIM10 yeast strain; hit rate 1.4% among 330,000; AID 463195; S. cerevisiae TIM10 strain growth, BacTiter-Glo luminescence, 24 h; inhibition, % at 10 µM;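 active = inhibition of 40% or more at the single tested concentration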;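 note: wild-type TIM10 isogenic control strain grown at permissive 25 °C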
# Yeast Mot1 SUMO – inhibits SUMO pathway, affecting Mot1-301 yeast growth | 2,300 tested, under 10 active | growth activity, percent, % at 42 µM | S. cerevisiae Mot1-301 galactose growth, ATP luminescence, 24 h; -100 = growth of slx-deleted rescue strain | shares compounds with SUMO Mot1 rescue | AID 493004;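 active = Signal drops as the depositor expects, and the fitted half-maximal dose is no more than ten times the top valid tested dose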;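 note: more negative values mean stronger growth rescue toward the control strain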
# Numbers stand for hits; i = inactive; nt = no result given; + = active, no number. Shown are actives, neighbours in structure and some others; about 4.4% of the full set was active somewhere.
SMILES,PfHsp90 set2,SUMO Mot1 rescue,tim10-1 inh,tim23-1 inh,TIM10 inh,Yeast Mot1 SUMO
CCC/C(=N\NC(=O)Cc1csc(N2CCOCC2)n1)c1ccccc1,i,i,i,i,i,nt
CC1(C)CC(=O)C(C=Nc2ccc(O)c(N=CC3=C(O)CC(C)(C)CC3=O)c2)=C(O)C1,i,480.2,i,i,i,i
CCCCn1c(SCC(=O)NC(=O)Cc2ccccc2)nc2ccccc2c1=O,i,i,i,i,i,nt
CSc1cccc(NC(=S)N2CCC(N(C)C3CCCCC3)CC2)c1,i,i,i,i,i,nt
CC(=O)Nc1cccc(/C(C)=N/Nc2nc3ccccc3s2)c1,i,i,i,i,i,nt
Cc1sc2ncn(C(C)C(=O)OC3CCCCC3)c(=O)c2c1C (centres undefined),i,379,i,i,i,i
c1csc(-c2ccc3ccccc3n2)c1,i,i,i,i,i,nt
CN1CCC(=NNC(=O)CN(c2cccc([N+](=O)[O-])c2)S(=O)(=O)c2ccccc2)CC1,i,i,i,i,i,nt
Cc1ccc(-c2ccc(/C=N/n3cnnc3)o2)cc1,i,505,i,i,i,i
COc1cccc(NC(=O)Nc2cc(C(=O)NC(C)C)ccc2N2CC3CC(C2)c2cccc(=O)n2C3)c1 (centres undefined),i,402,i,i,i,i
CCC(C)(C)n1nnnc1C(c1ccc(OC)c(OC)c1)N1CCN(c2cccc(OC)c2)CC1 (centres undefined),i,+,i,i,i,i
CC1(C)CC(=O)C(CC2CCCCC2=O)C(=O)C1 (centres undefined),i,575.4,i,i,i,i
N=c1n(CCCOc2ccc(Br)cc2)c2ccccc2n1CC(N)=O,i,363.0,i,i,i,i
COc1cc(OC)c(C(=O)N2CCN(c3ccccn3)CC2)cc1OC,i,798,i,i,i,i
Cc1ccc(C(=O)NNC(=O)c2ccoc2C)s1,i,nt,i,i,i,nt
COc1ccccc1CNC(=O)c1cccc(S(=O)(=O)N2CCCC2)c1,i,nt,i,i,i,nt
CCOC(=O)N1CCN(C(=O)c2ccc(OC)c(OC)c2)CC1,i,+,i,i,i,i
CCCc1ccc(C(C)NC(=S)NCc2ccc(F)cc2)cc1 (centres undefined),i,i,i,i,i,nt
Cc1nn(Cc2ccccc2)c2ncccc12,i,i,i,i,i,nt
COc1cccc(NC(=O)CN(C)C(=O)[C@@H]2CCCN2C(=O)c2cccs2)c1,i,i,i,i,i,nt
COc1ccc(-c2nc(C#N)c(NC(C)c3ccccc3)o2)cc1OC (centres undefined),i,417,i,i,i,i
C/C(CC1(O)C(=O)Nc2ccccc21)=N\O (centres undefined),i,519,i,i,i,i
CC1Cc2ccccc2N1S(=O)(=O)c1cccc(C(=O)N2Cc3ccccc3CC2C(N)=O)c1 (centres undefined),i,i,i,i,i,nt
CCCCCCC(C)n1[nH]c(=O)c2c(C)cc(=O)[nH]c21 (centres undefined),i,531.3,i,i,i,i
O=C(N/N=C/C(Br)=C/c1ccccc1)c1cccnc1,i,500,i,i,i,i
SMILES,PfHsp90 set2,SUMO Mot1 rescue,tim10-1 inh,tim23-1 inh,TIM10 inh,Yeast Mot1 SUMO
O=C(Cc1cccs1)N1CCN=C1SCc1ccccc1F,i,i,i,i,i,nt
C/C(=N\NC(=O)c1ccc(Cl)cc1)c1cccnc1,i,713.6,i,i,i,i
O=C1OCCN1C(=O)[C@H]1[C@H](c2ccc(F)cc2)C(c2ccc(F)cc2)=NN1c1ccccc1,i,i,i,i,i,nt
Cc1cc(C)cc(OCC(=O)NC2CCCc3ccccc32)c1 (centres undefined),i,461,i,i,i,i
CCCC(=O)Nc1sc2c(c1C(=O)OC)C(C(=O)OC)CC2 (centres undefined),i,i,i,i,i,nt
CC1(C)Cc2ccccc2-c2nnc(-c3ccc4ccccc4n3)n21,i,nt,i,i,i,nt
O=C(Cc1ccc(Br)cc1)NNC(=O)c1cccs1,i,i,i,i,i,nt
O=C(O)c1cccc(S(=O)(=O)Nc2ccc(OCc3ccccc3)cc2)c1,i,i,i,i,i,nt
O=S1(=O)CC(N2CCCCC2)C(N2CCCCC2)C1 (centres undefined),i,366,i,i,i,i
CCCCn1c(N)c(N(CCOC)C(=O)COC(=O)COc2ccccc2C#N)c(=O)[nH]c1=O,nt,i,i,i,i,nt
CC1(C)CC(=O)C=C(Nc2cccc(Cl)c2Cl)C1,i,i,i,i,i,nt
Clc1ccc(N(CC2CO2)CC2CO2)cc1 (centres undefined),i,nt,nt,nt,nt,nt
CCn1ncc([N+](=O)[O-])c1C(=O)Nc1ccc(C)c(C)c1,i,i,i,i,i,nt
C#CCOCCOCCOCCNc1nc(N2CCN(C(=O)C([C@@H](C)CC)n3cc(C(N)COC(=O)C(F)(F)F)nn3)CC2)nc(N2CCN(C(=O)C([C@@H](C)CC)n3cc(C(N)CC(C)C)nn3)CC2)n1 (some centres undefined),nt,i,i,i,i,nt
CC(=O)N1CCCc2cc(S(=O)(=O)Nc3ccc(C)cc3C)ccc21,i,474,i,i,i,i
CC(=O)/C(=N\Nc1ccccc1)Sc1cccc2cccnc12,i,i,i,i,i,nt
Cc1nnc(N/N=C/c2cccc(C(F)(F)F)c2)n1N,i,i,i,i,i,nt
COc1ccc(OCc2cc(C(=O)N3CCCCCCC3)no2)c(Cl)c1,i,i,i,i,i,nt
COc1ccc(NC(=O)CSc2nnc(-c3ccccn3)n2-c2ccccc2)cc1OC,i,475,i,i,i,i
Cc1ccc(CN2CCN(/N=C/c3ccc(C(=O)O)cc3)CC2)c(C)c1,i,i,i,i,i,nt
CC(=O)c1cccc(S(=O)(=O)N2CCCC(c3nc4c(nnn4Cc4cccc(Cl)c4)c(=O)[nH]3)C2)c1 (centres undefined),i,i,i,i,i,nt
CCC1CCCCN1CCCNC(=O)C1CCC(CNS(=O)(=O)c2c(C)cc(C)cc2C)CC1 (centres undefined),i,509,i,i,i,i
CCC1CCCCN1C(=O)CSc1nc2c([nH]c3ccccc32)c(=O)n1C (centres undefined),i,631,i,i,i,i
Cc1cc(=O)oc(C)c1C(=O)Nc1ccc(Cl)cn1,i,421,i,i,i,i
Cc1ccc(NC(=O)CN2CCN(CCN=CC3=C(O)CC(C)(C)CC3=O)CC2)cc1,nt,985,i,i,i,i
Cc1ccc(C2(c3ccccc3)NC(=O)N(CC(=O)N(C)C3CCS(=O)(=O)C3)C2=O)cc1C (centres undefined),i,i,i,i,i,nt
CCOc1ccccc1/C=N\Nc1cnn(Cc2ccccc2)c(=O)c1Cl,i,+,i,i,i,i
COc1ccc(S(=O)(=O)NCc2cccnc2)cc1C(=O)Nc1ccccc1,i,i,i,i,i,nt
